In PubChem BioAssay AID1645858 (Buhrlage Lab, Dana-Farber Cancer Institute and Novartis …, 2021):
The campaign covered roughly 47,000 compounds. About 330 (0.7%) were called active. Rule as the data show it: active = inhibition above about 30%; inactive = the rest. The sample as a whole holds a higher share of actives than the screen did.

target: OTU domain-containing protein 3 (Homo sapiens) (UniProt Q5T2D3); experiment: blocks human OTUD3 ubiquitin-rhodamine cleavage (AID 1645858); details: purified OTUD3, Ub-rhodamine fluorescence, 2 h; at 25 µM; stronger effect = higher value
Sequence (Q5T2D3 whole entry, looked up, the tested form may be a part): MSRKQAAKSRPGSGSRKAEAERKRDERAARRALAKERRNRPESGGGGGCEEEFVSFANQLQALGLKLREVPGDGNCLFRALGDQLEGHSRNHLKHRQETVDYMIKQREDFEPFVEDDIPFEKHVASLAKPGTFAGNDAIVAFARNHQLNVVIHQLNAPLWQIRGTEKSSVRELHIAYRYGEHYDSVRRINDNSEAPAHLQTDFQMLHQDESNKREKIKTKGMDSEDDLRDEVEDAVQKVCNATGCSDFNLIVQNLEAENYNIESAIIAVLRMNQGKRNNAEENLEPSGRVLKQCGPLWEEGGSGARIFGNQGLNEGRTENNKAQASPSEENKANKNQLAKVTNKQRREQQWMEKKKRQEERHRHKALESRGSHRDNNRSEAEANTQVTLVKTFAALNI

inhibition, active:
c1ccc(-c2ccc(NCc3ccc4c(c3)OCO4)nn2)cc1 43.5%, Cc1nnc(OCC(=O)Nc2ccc(OC(F)(F)F)cc2)c2ccccc12 35.8%, Oc1cccc2nc3c(O)cccc3nc12 60.7%, O=C1C(O)=C(c2ccc(O)c(O)c2)C(=O)C(O)=C1c1ccccc1 73.3%, O=C(NCCc1ccccc1)c1ccc2c(=O)n(Cc3ccco3)c(=O)n(Cc3cccc([N+](=O)[O-])c3)c2c1 36.8%, CC1(C)Cc2c(c(-c3ccco3)nc3sc4c(SCCCc5ccccc5)ncnc4c23)CO1 33.5%, O=C(Nc1nnc(-c2cccc([N+](=O)[O-])c2)o1)C1CCN(S(=O)(=O)c2ccc3c(c2)CCC3)CC1 30.3%

inhibition, inactive:
COc1ccc(Cl)cc1C(=O)NCC(c1ccsc1)N1CCOCC1 (stereo unspecified) -5.99%, O=C(O)CC1(CC(=O)Nc2ccc(Oc3ccccc3)cc2)CCCC1 15.9%, O[C@H]1[C@H](NCc2cnc3ccccc3c2)[C@@H](c2cncnc2)C[C@H]1O -7.7%, CC(Sc1ncnc2ccccc12)C(=O)NCc1ccc2c(c1)OCO2 (stereo unspecified) 12.8%, O=C1CCCN1Cc1ncn2c1CN(Cc1cccnc1)CCC2 -1.01%, CCc1ccc(S(=O)(=O)Nc2cc(C(=O)Nc3ccccc3)ccc2OC)cc1 -4%, Cc1nc(Nc2ncccn2)cc(C2CCCN2S(=O)(=O)N(C)C)n1 (stereo unspecified) -8.82%, O=C(c1cc2ccc(F)cc2[nH]1)N1CCOCC(Cc2ccncn2)C1 (stereo unspecified) -7.16%, FC(F)(F)c1cc(N2CCCCC2)nc(-c2ccccn2)n1 -3.6%, Cc1ccccc1S(=O)(=O)NCc1nc2cccnc2n1C1CC1 -1.25%, Cc1cccc(Nc2nccnc2C2CCCN2C(=O)c2ccnnc2)n1 (stereo unspecified) 10.1%, CN(C)c1cccc(C(=O)OCC(=O)Nc2ccc(Cl)cn2)c1 1.07%, CCC(Oc1ccccc1)C(=O)NCc1ccc2c(c1)OCO2 (stereo unspecified) 9.11%, CCN1C(=O)C[C@@H](C(=O)NCc2nc(C)no2)[C@@H]1c1ccccc1C 1.87%, COCCN(C(=O)CCC(=O)Nc1ccccn1)C(C(=O)NCC1CCCO1)c1ccc(C)cc1 (stereo unspecified) 12.3%, COCCN1[C@H]2CCN(Cc3ccccn3)CC[C@@H]2Oc2ccccc2S1(=O)=O 7.81%, Cc1ccc(NC(=O)N2CCC(CC(=O)N3CCCCC3)CC2)cc1 -0.189%, CC(NC(=O)c1ncoc1-c1ccc(F)cc1)c1ccccn1 (stereo unspecified) 3.88%, COc1ccc(-c2ocnc2C(=O)NCc2ccc(OC)c(OC)c2)cc1 -9.98%, Cc1cccc(Nc2cccc(C3CCCN3C(=O)c3cccnc3)n2)n1 (stereo unspecified) -0.95%, O=C(Cc1c[nH]c2ccccc12)NC1(c2nc(-c3ccncc3)no2)CCCCC1 -15.9%, CCN(C(=O)c1cncc(Br)c1)c1nc2ccccc2s1 -0.0268%, O=C(COc1cccc2ccc(N3CCC(Cc4ccccc4)CC3)nc12)Nc1cccc(F)c1 21.8%, O[C@H]1[C@H](O)[C@H](Oc2cccc(F)c2)CC[C@H]1NCc1ccncc1 15.2%, O=C(Cn1cccc(-c2nc(-c3ccccc3)no2)c1=O)Nc1ccccc1F 6.4%, CCCCCCSc1ncnc2c1sc1nc(-c3ccccc3)c3c(c12)CC(C)(C)OC3 -6.83%, COc1cccc(CN2C[C@@]34CN(C(=O)C5CCC5)C[C@@H](C[C@@H]3S2(=O)=O)O4)c1 9.25%, O=C1NC2(CCN(C(=O)NCc3ccccc3)CC2)Nc2c(Cl)cccc21 -5.72%, CCCc1cc(=O)[nH]c2nnc(SCC(=O)N(CC)CC)n12 -0.85%, CC(=O)N1CCSc2ccc(S(=O)(=O)N(C)C(C)CCc3ccco3)cc21 (stereo unspecified) -8.61%, CCN1CCC(n2c(C(F)(F)F)nc3c(OC)cccc32)CC1 5.17%, Cc1nn(-c2cccc(F)c2)c2c1c(C)c(CCC(=O)NCc1ccccn1)c(=O)n2C 8.09%, CC(C)(C)C(=O)c1cn(CC(=O)N2CCc3ccccc3C2)c2ccccc12 0.535%, CCn1c(CNC(=O)c2ccco2)nnc1SCC(=O)Nc1cccc(F)c1 0.153%, COc1cccc(-n2c(=O)c(C(=O)NC(C)c3ccccc3)c(O)c3cccnc32)c1 (stereo unspecified) 1.53%, O=C(Cn1cnc2ccccc21)N1CC(c2nc(-c3ccncc3)no2)C1 -2.15%, Cc1cc2n(n1)CCCN2C(=O)CCC(=O)N1CCN(c2ccc(F)cc2)CC1 7.75%, CCOC(=O)N1CCN(c2nc3c(c(=O)[nH]c(=O)n3C)n2CCSc2ncccn2)CC1 13.2%, COc1ccc(CC2c3cc(OC)c(OC)cc3CCN2C(=O)c2ccc(C)c(Cl)c2)cc1OC (stereo unspecified) 1.03%, O=C(COC(=O)C1CCN(S(=O)(=O)c2c(Cl)cccc2Cl)CC1)Nc1ccc2c(c1)CCC2 0.0518%, COc1ccc(-c2[nH]c3ccccc3c2SCCNC(=O)c2ccc(S(=O)(=O)N3CCOCC3)cc2)cc1 11.6%, O=C(CSc1nnc(-c2ccncc2)n1Cc1ccccc1)Nc1cccc(Cl)c1 -10.3%, CCn1c(CN(C)C(=O)Nc2cccc(C)c2)nc2cc(C(=O)N(C)C)ccc21 10.5%, CCN(CC)S(=O)(=O)c1ccc(C(=O)Nc2sc(C)c(C)c2C(N)=O)cc1 -4.61%, COc1cc(C2c3[nH]c4ccccc4c3C[C@@H]3C(=O)N(CCC4=CCCCC4)CC(=O)N23)cc(OC)c1OC (stereo partly specified) -46.8%, O=C1CC(C(=O)N2CCC(c3ccc(Nc4ncccn4)cn3)CC2)c2ccccc2N1 (stereo unspecified) -7.6%, Cc1ccc(CN2C(=O)C(CC(=O)Nc3ccc(F)cc3)n3c2nc2ccccc23)cc1 (stereo unspecified) -8.71%, C[C@@H]1CC[C@H]2C(CN3CCN(C)CC3)C(=O)O[C@]23[C@H]1CC[C@@]1(C)O[C@@H]31 (stereo partly specified) 4.7%, CC1(c2ncc(Cc3cccc(F)c3)o2)CCCN(C(=O)CN2CCCC2)C1 (stereo unspecified) -4.47%, COc1ccccc1N1CCN(C(=O)CSCc2ccccc2C)CC1 -10.5%, CSc1nccc(-c2ccc(F)cc2)c1C#N 11%, N#CCCN(C(=O)c1cc2c(s1)-c1ccc(Cl)cc1S(=O)(=O)C2)c1ccccc1 -4.41%, CSc1nc2c(c(Nc3ccc(C(C)=O)cc3)n1)CCC2 -0.0554%, COCCn1cc2c3c(cccc31)CN(C(=O)c1cnccn1)CC2 -12.8%, OC1CCC(Nc2nc(CN3CCOCC3)nc3sc4c(c23)CCC4)CC1 (stereo unspecified) 1.88%, COc1ccc(CNC(=O)c2[nH]nc3c2CCc2ccccc2-3)cc1 -5.63%, O=C(CCc1nnc2n(CCc3ccccc3)c(=O)c3ccccc3n12)N1CCOCC1 4.98%, Cc1ccccc1C(=O)N1CCC2(CC1)c1ncc(-c3cccnc3)n1CCN2C -6.54%, Cc1nn(CC(C)C)c(C)c1CC(=O)N1CCCC1c1cnn(C)c1 (stereo unspecified) -0.626%, C[C@@H]1CC[C@H]2C(CN3CCCC(C)(C)C3)C(=O)O[C@]23[C@H]1CC[C@@]1(C)O[C@@H]31 (stereo partly specified) -0.238%, CCC(=O)N(C)CCc1noc(-c2[nH]c3ccc(C)cc3c2C)n1 -11.5%, CC(=O)c1ccc(C)c(=O)o1 9.1%, Clc1ccc2[nH]c3c(ccc4c5cc(Cl)ccc5[nH]c43)c2c1 3.62%, CC(C)N1C(=O)Cc2ccccc2C1C(=O)NCc1ccccc1F (stereo unspecified) 2.54%, Cc1nn(-c2ccccn2)c2ncc(C(=O)c3cc(F)ccc3O)cc12 -3.93%, CC(=O)N1CCc2c([nH]c3ccccc23)C1 -0.00325%, CCc1cc(C(=O)NCc2ccccc2)nc2ccnn12 -0.736%, N#Cc1cccc(CN2CC[C@@H]3[C@@H](CO[C@@H]3CNc3ncccn3)C2)c1 0.273%, O=c1c(NCCCc2ccccc2)nccn1-c1ccc2c(c1)OCCO2 -4.73%, CCc1ccc(S(=O)(=O)N2CCC3(CC2)COCCN(Cc2cccnc2)C3)cc1 -4.96%, COc1ccc(-c2cc(=O)oc3c(C)c(OCc4ccccc4F)ccc23)cc1 1.77%, CC(C)C(NS(=O)(=O)c1ccccc1)C(=O)OCC(=O)Nc1cc([N+](=O)[O-])ccc1F (stereo unspecified) 6.16%, O=C(Nc1ccc(Cl)c(Cl)c1)C1C2C=CC3(O2)C1C(=O)N(CCCN1CCN(Cc2ccccc2)CC1)C3C(=O)NC1CCCCC1 (stereo unspecified) -13.9%, O=C(CCc1nnc2ccc(N3CCCC3)nn12)NCc1ccc(F)cc1 12%, CC1CN(S(=O)(=O)c2cccc(Cl)c2)Cc2ccccc2N1C (stereo unspecified) -2.48%, COc1cccc(-c2ocnc2C(=O)NCc2ccc(OC)c(OC)c2)c1 -12.9%, O=C(Cn1cccc1-c1nnc(C2CC2)o1)NC1CCCCC1 -15.9%, Cc1c(Cl)ccc2sc(N(Cc3ccncc3)C(=O)c3ccco3)nc12 -4.28%, C=C1CCC2[C@](C)(CCC[C@]2(C)C(=O)OC)[C@H]1CCc1ccoc1CNCC(=O)O (stereo partly specified) -1.63%
